In PubChem BioAssay AID1159580 (chemical genetic matrix, 2015):
In all, about 5,500 compounds went through this assay and about 2,000 (36%) were called active. Inconclusive results (about 18%) are left out. No stated cut-off is given here; in the data, active means normalized growth mostly below about 0.91 (no sharp cut-off); inconclusive means no clear call, values can overlap the other calls; inactive means mostly above about 0.92. This is one part of the list.

Assay: chemical genetic growth profiling, strain panel (AID 1159580);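 further: tested at 20 µM; growth read once vehicle control cultures reached saturation at 30 °C; 1 = growth at the plate median or of vehicle wells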
Conditions: S. cerevisiae deletion strains, growth OD
[1] = locus YAL040C, strain CLN3, stronger effect = lower value
[2] = locus YCL061C, strain MRC1 (second series), stronger effect = lower value
[3] = locus YDR363W, strain ESC2, stronger effect = lower value
[4] = locus YER002W, strain NOP16, stronger effect = lower value
[5] = locus YNL175C, strain NOP13, stronger effect = lower value
[6] = locus YNL197C, strain WHI3, stronger effect = lower value
[7] = locus YNL224C, strain SQS1, stronger effect = lower value
[8] = locus YOR083W, strain WHI5 (second series), stronger effect = lower value

Measured: normalized growth

CC(C)C[C@H](N)CSSC[C@@H](N)CC(C)C
inactive: [1] 0.965 | [2] 1.01 | [3] 1 | [4] 1.02 | locus YJR075W, strain HOC1, stronger effect = lower value 1 | locus YMR307W, strain GAS1, stronger effect = lower value 1.01 | locus YNL128W, strain TEP1, stronger effect = lower value 1.01 | [5] 1.01 | [6] 1.01 | [7] 1 | [8] 1.03 | locus YPL241C, strain CIN2, stronger effect = lower value 1.01

c1ccc(-c2nnc(-c3ccccn3)nc2-c2ccccc2)cc1
active: locus YAR019C, strain CDC15, stronger effect = lower value 0.857 | locus YDL132W, strain cdc53, stronger effect = lower value 0.856 | locus YDR052C, strain DBF4, stronger effect = lower value 0.908 | locus YDR054C, strain cdc34, stronger effect = lower value 0.845 | locus YFL009W, strain cdc4, stronger effect = lower value 0.812 | locus YFL029C, strain CAK1, stronger effect = lower value 0.806 | locus YFR028C, strain CDC14, stronger effect = lower value 0.871 | locus YGR092W, strain DBF2, stronger effect = lower value 0.473 | locus YHR030C, strain SLT2, stronger effect = lower value 0.531 | locus YHR079C, strain IRE1, stronger effect = lower value 0.487 | locus YJL095W, strain BCK1, stronger effect = lower value 0.47 | locus YJR016C, strain ILV3, stronger effect = lower value 0.83 | locus YKL048C, strain ELM1, stronger effect = lower value 0.683 | locus YKL101W, strain HSL1, stronger effect = lower value 0.716 | locus YKL193C, strain SDS22, stronger effect = lower value 0.867 | locus YKL203C, strain TOR2, stronger effect = lower value 0.652 | locus YLR113W, strain HOG1, stronger effect = lower value 0.581 | locus YLR133W, strain CKI1, stronger effect = lower value 0.676 | locus YLR403W, strain SFP1, stronger effect = lower value 0.631 | locus YMR205C, strain PFK2 (second series), stronger effect = lower value 0.734 | locus YMR277W, strain FCP1, stronger effect = lower value 0.871 | locus YNL207W, strain RIO2, stronger effect = lower value 0.813 | locus YNL307C, strain MCK1 (second series), stronger effect = lower value 0.623 | locus YOL078W, strain AVO1, stronger effect = lower value 0.859 | locus YOR061W, strain CKA2, stronger effect = lower value 0.662 | locus YOR119C, strain RIO1, stronger effect = lower value 0.57 | locus YPL204W, strain HRR25, stronger effect = lower value 0.661 | locus YPL256C, strain CLN2, stronger effect = lower value 0.545 | strain NNK1, stronger effect = lower value 0.814 | strain TSCII, stronger effect = lower value 0.842
inactive: locus YBL105C, strain PKC1, stronger effect = lower value 0.945 | locus YBR135W, strain CKS1, stronger effect = lower value 0.937 | locus YBR136W, strain MEC1, stronger effect = lower value 0.904 | locus YBR160W, strain CDC28, stronger effect = lower value 0.944 | locus YDL017W, strain CDC7, stronger effect = lower value 0.946 | locus YDL028C, strain MPS1, stronger effect = lower value 0.896 | locus YDL101C, strain DUN1, stronger effect = lower value 0.957 | locus YDL108W, strain KIN28, stronger effect = lower value 0.917 | locus YDL214C, strain PRR2, stronger effect = lower value 0.814 | locus YDR226W, strain ADK1, stronger effect = lower value 0.924 | locus YDR477W, strain SNF1, stronger effect = lower value 0.748 | locus YER123W, strain YCK3, stronger effect = lower value 0.704 | locus YER133W, strain GLC7, stronger effect = lower value 0.783 | locus YFR003C, strain YPI1, stronger effect = lower value 0.943 | locus YFR019W, strain FAB1, stronger effect = lower value 0.796 | locus YGR040W, strain KSS1, stronger effect = lower value 0.748 | locus YGR052W, strain FMP48, stronger effect = lower value 0.641 | locus YHR082C, strain KSP1, stronger effect = lower value 0.655 | locus YHR205W, strain SCH9, stronger effect = lower value 0.689 | locus YIL147C, strain SLN1, stronger effect = lower value 0.893 | locus YJL128C, strain PBS2, stronger effect = lower value 0.871 | locus YJL157C, strain FAR1, stronger effect = lower value 0.74 | locus YJR066W, strain TOR1 (second series), stronger effect = lower value 0.663 | locus YJR066W, strain TOR1, stronger effect = lower value 0.565 | locus YKL067W, strain YNK1, stronger effect = lower value 0.792 | locus YML070W, strain DAK1, stronger effect = lower value 0.78 | locus YMR001C, strain CDC5, stronger effect = lower value 0.903 | locus YNL006W, strain LST8, stronger effect = lower value 0.932 | locus YNL020C, strain ARK1, stronger effect = lower value 0.746 | locus YNL161W, strain CBK1, stronger effect = lower value 0.938 | locus YNL183C, strain NPR1, stronger effect = lower value 0.655 | locus YNL222W, strain SSU72, stronger effect = lower value 0.914 | locus YOL136C, strain PFK27, stronger effect = lower value 0.861 | locus YOR231W, strain MKK1, stronger effect = lower value 0.631 | locus YOR329C, strain SCD5, stronger effect = lower value 0.921 | locus YPL031C, strain PHO85, stronger effect = lower value 0.774 | locus YPL153C, strain RAD53, stronger effect = lower value 0.695 | locus YPL209C, strain IPL1, stronger effect = lower value 0.931 | locus YPR025C, strain CCL1, stronger effect = lower value 0.927 | locus YPR106W, strain ISR1, stronger effect = lower value 0.919 | locus YPR111W, strain DBF20, stronger effect = lower value 0.885

c1ccc(-c2ccccn2)nc1
inactive: [1] 0.974 | [2] 0.975 | [3] 1.02 | [4] 0.966 | locus YGR078C, strain PAC10, stronger effect = lower value 0.977 | locus YMR263W, strain SAP30, stronger effect = lower value 1 | locus YNL153C, strain GIM3, stronger effect = lower value 0.942 | [5] 0.987 | [6] 0.95 | [7] 0.991 | locus YNL322C, strain KRE1, stronger effect = lower value 1.03 | [8] 0.972
